In PMC8384837, “Expanding the binding specificity for RNA recognition by a PUF domain” one finds binding signal data, which are given here for 16 sequences.

Changes are numbered by the printed parent chain.

What all share (test): yeast three-hybrid, YBZ-1, SC-Leu-His + 0.5 mM 3-AT, 4 days
Common to all, as to conditions: tags: N-Gal4 AD-HA kept; label: inside an RPR1-promoter hybrid RNA with tandem MS2 sites; ssRNA

For one test, the target named is PUM1 PUF domain R4-TRT (Homo sapiens, UniProt Q14671 828-1176, N971T;H972R;Q975T). In short, it runs like this: (§1)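 Each repeat of the Pumilio-1 PUF domain was randomized at its three base-contacting residues, and these libraries were co-expressed from a centromeric plasmid with matching RNA elements in strain YBZ-1. After four days on SC-Leu (input) or SC-Leu-His + 0.5 mM 3-AT (selection), the repeat regions were PCR-amplified and Illumina-sequenced. The interaction score compares variant frequency between input and selection as a log change, computed in log2 with a pseudocount of 1 for absent variants.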

A further test addresses PUM1 PUF domain R3-AFG (Homo sapiens, UniProt Q14671 828-1176, C935A;R936F;Q939G). Put shortly: as §1
The next test concerns the target PUM1 PUF domain R4-ARA (Homo sapiens, UniProt Q14671 828-1176, N971A;H972R;Q975A). In short, it runs like this:
as §1

Another test deals with PUM1 PUF domain R5-CSR (Homo sapiens, UniProt Q14671 828-1176, R1008S;Q1011R). Put shortly:
as §1

For a further test, the target named is PUM1 PUF domain R8-PRR (Homo sapiens, UniProt Q14671 828-1176, N1122P;Y1123R;Q1126R). Put shortly: as §1
In another test the target is PUM1 PUF domain R3-EWL (Homo sapiens, UniProt Q14671 828-1176, C935E;R936W;Q939L). In short, it runs like this:
as §1

The target in the next test is PUM1 PUF domain R5-GIR (Homo sapiens, UniProt Q14671 828-1176, C1007G;R1008I;Q1011R). In short, it runs like this: as §1
In a further test the target is T1, PUM1 PUF domain R6-TFK (Homo sapiens, UniProt Q14671 828-1176, N1043T;Y1044F;Q1047K).
T1 sequence: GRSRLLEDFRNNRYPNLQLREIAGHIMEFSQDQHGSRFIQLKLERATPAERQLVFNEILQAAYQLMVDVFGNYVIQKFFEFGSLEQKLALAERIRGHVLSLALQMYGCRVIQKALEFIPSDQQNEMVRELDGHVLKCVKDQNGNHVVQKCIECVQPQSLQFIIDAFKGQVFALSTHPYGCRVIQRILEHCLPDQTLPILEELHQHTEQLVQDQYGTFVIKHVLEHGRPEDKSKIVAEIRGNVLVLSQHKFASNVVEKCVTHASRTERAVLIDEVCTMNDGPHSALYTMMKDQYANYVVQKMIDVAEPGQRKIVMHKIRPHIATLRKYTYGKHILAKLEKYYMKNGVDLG
In short, it runs like this: as §1

The next test addresses T2, PUM1 PUF domain R6-HFF (Homo sapiens, UniProt Q14671 828-1176, N1043H;Y1044F;Q1047F).
T2 sequence: T1 sequence with T216H, K220F
In short, it runs like this:
as §1

The target of another test is PUM1 PUF domain R4-VLY (Homo sapiens, UniProt Q14671 828-1176, N971V;H972L;Q975Y). In short, it runs like this:
as §1

A further test concerns the target PUM1 PUF domain R5-RQW (Homo sapiens, UniProt Q14671 828-1176, C1007R;R1008Q;Q1011W). In short, it runs like this:
as §1

The target of the next test is PUM1 PUF domain R1-RWQ (Homo sapiens, UniProt Q14671 828-1176, S863R;R864W). In short, it runs like this: as §1
The next test has as its target PUM1 PUF domain R1-HFK (Homo sapiens, UniProt Q14671 828-1176, S863H;R864F;Q867K). Put shortly:
as §1

In another test the target is PUM1 PUF domain R2-IWE (Homo sapiens, UniProt Q14671 828-1176, N899I;Y900W;Q903E). In short, it runs like this: as §1
Another test has as its target T3, PUM1 PUF domain R6-AWE (Homo sapiens, UniProt Q14671 828-1176, N1043A;Y1044W;Q1047E).
T3 sequence: T1 sequence with T216A, F217W, K220E
In short, it runs like this: as §1

For another test, the target named is T4, PUM1 PUF domain R6-HWC (Homo sapiens, UniProt Q14671 828-1176, N1043H;Y1044W;Q1047C).
T4 sequence: T1 sequence with T216H, F217W, K220C
Put shortly:
as §1

Another test concerns the target PUM1 PUF domain R7-RPI (Homo sapiens, UniProt Q14671 828-1176, S1079R;N1080P;E1083I). Put shortly: as §1
A further test has as its target PUM1 PUF domain R1-NLV (Homo sapiens, UniProt Q14671 828-1176, S863N;R864L;Q867V). Put shortly:
as §1

The next test has as its target PUM1 PUF domain R8-KRY (Homo sapiens, UniProt Q14671 828-1176, N1122K;Y1123R;Q1126Y). In short, it runs like this: as §1
The next test addresses PUM1 PUF domain R8-YYF (Homo sapiens, UniProt Q14671 828-1176, N1122Y;Q1126F). Put shortly: as §1

Consider “GGCUAGAACUAGUGGAUCCCCCGGCGCCCGGCGGCUCGAGCCCGGGUAAGUGUAAAUAGUCUGCAUGCCGCCGGGCGCCAUGCCUGCAGGUCGACUCUAGAAAACAUG”, for which the binding signal in the test with PUM1 PUF domain R4-TRT was 2.59 log2 enrichment (interaction score); with PUM1 PUF domain R3-AFG, 3.62 log2 enrichment (interaction score); in the test with PUM1 PUF domain R4-ARA it was 3.7 log2 enrichment (interaction score); with PUM1 PUF domain R5-CSR, 1.42 log2 enrichment (interaction score); with PUM1 PUF domain R8-PRR, 3.57 log2 enrichment (interaction score); in the test with PUM1 PUF domain R3-EWL, 5.03 log2 enrichment (interaction score). Further, the binding signal was 2.43 log2 enrichment (interaction score) with PUM1 PUF domain R5-GIR, 7.02 log2 enrichment (interaction score) with PUM1 PUF domain R6-TFK, 4.43 log2 enrichment (interaction score) in the test with PUM1 PUF domain R6-HFF and 4.53 log2 enrichment (interaction score) with PUM1 PUF domain R4-VLY.

As for “GGCUAGAACUAGUGGAUCCCCCGGCGCCCGGCGGCUCGAGCCCGGGUAAGUGUUAAUAGUCUGCAUGCCGCCGGGCGCCAUGCCUGCAGGUCGACUCUAGAAAACAUG”, the binding signal with PUM1 PUF domain R5-RQW is 2.23 log2 enrichment (interaction score); in the test with PUM1 PUF domain R5-GIR, 1.6 log2 enrichment (interaction score).

In the case of “GGCUAGAACUAGUGGAUCCCCCGGCGCCCGGCGGCUCGAGCCCGGGUAAGUGUAAGUAGUCUGCAUGCCGCCGGGCGCCAUGCCUGCAGGUCGACUCUAGAAAACAUG”, in the test with PUM1 PUF domain R3-AFG, the binding signal is 0.76 log2 enrichment (interaction score).

Take “GGCUAGAACUAGUGGAUCCCCCGGCGCCCGGCGGCUCGAGCCCGGGUAAGUGUAAAUCGUCUGCAUGCCGCCGGGCGCCAUGCCUGCAGGUCGACUCUAGAAAACAUG”: the binding signal in the test with PUM1 PUF domain R1-RWQ was 6.93 log2 enrichment (interaction score); in the test with PUM1 PUF domain R1-HFK, 2.71 log2 enrichment (interaction score).

With “GGCUAGAACUAGUGGAUCCCCCGGCGCCCGGCGGCUCGAGCCCGGGUAAGUGUAUAUAGUCUGCAUGCCGCCGGGCGCCAUGCCUGCAGGUCGACUCUAGAAAACAUG”, the binding signal with PUM1 PUF domain R4-ARA was 1.69 log2 enrichment (interaction score).

With “GGCUAGAACUAGUGGAUCCCCCGGCGCCCGGCGGCUCGAGCCCGGGUAAGUGUAAAUGGUCUGCAUGCCGCCGGGCGCCAUGCCUGCAGGUCGACUCUAGAAAACAUG”, the binding signal with PUM1 PUF domain R1-RWQ was 2.2 log2 enrichment (interaction score).

For “GGCUAGAACUAGUGGAUCCCCCGGCGCCCGGCGGCUCGAGCCCGGGUAAGUGUACAUAGUCUGCAUGCCGCCGGGCGCCAUGCCUGCAGGUCGACUCUAGAAAACAUG”, the binding signal with PUM1 PUF domain R4-ARA is 2.79 log2 enrichment (interaction score).

“GGCUAGAACUAGUGGAUCCCCCGGCGCCCGGCGGCUCGAGCCCGGGUAAGUGUAAAAAGUCUGCAUGCCGCCGGGCGCCAUGCCUGCAGGUCGACUCUAGAAAACAUG”: in the test with PUM1 PUF domain R2-IWE, the binding signal is 4.65 log2 enrichment (interaction score).

Take “GGCUAGAACUAGUGGAUCCCCCGGCGCCCGGCGGCUCGAGCCCGGGUAAGUGGAAAUAGUCUGCAUGCCGCCGGGCGCCAUGCCUGCAGGUCGACUCUAGAAAACAUG”: the binding signal with PUM1 PUF domain R6-AWE is 4.11 log2 enrichment (interaction score).

Turning to “GGCUAGAACUAGUGGAUCCCCCGGCGCCCGGCGGCUCGAGCCCGGGUAAGUGAAAAUAGUCUGCAUGCCGCCGGGCGCCAUGCCUGCAGGUCGACUCUAGAAAACAUG”, the binding signal with PUM1 PUF domain R6-HWC was 6.25 log2 enrichment (interaction score); with PUM1 PUF domain R6-AWE it was 7.15 log2 enrichment (interaction score); in the test with PUM1 PUF domain R6-TFK, 2.81 log2 enrichment (interaction score).

“GGCUAGAACUAGUGGAUCCCCCGGCGCCCGGCGGCUCGAGCCCGGGUAAGUGUCAAUAGUCUGCAUGCCGCCGGGCGCCAUGCCUGCAGGUCGACUCUAGAAAACAUG”: the binding signal was 1.8 log2 enrichment (interaction score) with PUM1 PUF domain R5-RQW, 4.8 log2 enrichment (interaction score) with PUM1 PUF domain R5-CSR and 4.37 log2 enrichment (interaction score) in the test with PUM1 PUF domain R5-GIR.

Take “GGCUAGAACUAGUGGAUCCCCCGGCGCCCGGCGGCUCGAGCCCGGGUAAGUCUAAAUAGUCUGCAUGCCGCCGGGCGCCAUGCCUGCAGGUCGACUCUAGAAAACAUG”: the binding signal in the test with PUM1 PUF domain R7-RPI is 0.71 log2 enrichment (interaction score).

As to “GGCUAGAACUAGUGGAUCCCCCGGCGCCCGGCGGCUCGAGCCCGGGUAAGUGUAAUUAGUCUGCAUGCCGCCGGGCGCCAUGCCUGCAGGUCGACUCUAGAAAACAUG”, the binding signal with PUM1 PUF domain R3-AFG is 1.51 log2 enrichment (interaction score); in the test with PUM1 PUF domain R3-EWL, 4.51 log2 enrichment (interaction score).

As to “GGCUAGAACUAGUGGAUCCCCCGGCGCCCGGCGGCUCGAGCCCGGGUAAGUUUAAAUAGUCUGCAUGCCGCCGGGCGCCAUGCCUGCAGGUCGACUCUAGAAAACAUG”, the binding signal with PUM1 PUF domain R7-RPI was 2.52 log2 enrichment (interaction score).

For “GGCUAGAACUAGUGGAUCCCCCGGCGCCCGGCGGCUCGAGCCCGGGUAAGUGUAAAUUGUCUGCAUGCCGCCGGGCGCCAUGCCUGCAGGUCGACUCUAGAAAACAUG”, the binding signal was 7.23 log2 enrichment (interaction score) with PUM1 PUF domain R1-RWQ and 2.72 log2 enrichment (interaction score) with PUM1 PUF domain R1-NLV.

“GGCUAGAACUAGUGGAUCCCCCGGCGCCCGGCGGCUCGAGCCCGGGUAAGCGUAAAUAGUCUGCAUGCCGCCGGGCGCCAUGCCUGCAGGUCGACUCUAGAAAACAUG”: the binding signal with PUM1 PUF domain R8-KRY was 3.46 log2 enrichment (interaction score); in the test with PUM1 PUF domain R8-PRR, 4.08 log2 enrichment (interaction score); with PUM1 PUF domain R8-YYF, 5.85 log2 enrichment (interaction score).
